From paper PMC7862700, “An all-to-all approach to the identification of sequence-specific readers for epigenetic DNA modifications on cytosine” come the findings set out here.

Common to all, as to test: DAPPL (digital affinity profiling via proximity ligation, sequencing); 10 mM Tris-HCl pH 7.5, 50 mM NaCl, 1 mM DTT, 4% glycerol, room temperature, 30 min; GST-TFs on glutathione beads, 16-mer random dsDNA library, 0.1% formaldehyde crosslink after washing; high values mean tight binding
The target of one assay is T1, FEV (Homo sapiens, UniProt Q99581 1-238).
T1 sequence: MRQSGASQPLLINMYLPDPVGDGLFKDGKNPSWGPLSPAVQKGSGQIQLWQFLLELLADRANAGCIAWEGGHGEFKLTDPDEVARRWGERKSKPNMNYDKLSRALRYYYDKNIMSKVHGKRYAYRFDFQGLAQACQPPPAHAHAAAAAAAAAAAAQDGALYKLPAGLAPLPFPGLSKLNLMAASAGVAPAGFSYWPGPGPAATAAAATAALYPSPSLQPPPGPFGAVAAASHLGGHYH
Conditions: protein: recombinant; tags: N-terminal GST; dsDNA, one strand shown. Put shortly: (§1)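 In yeast, human transcription factors were expressed with a GST fusion, then pulled down on glutathione beads and given DNA barcodes. Pooled with a tag-only sample, they were exposed to 200 nmole of a 16-mer random double-stranded DNA library (Tris/NaCl/DTT/glycerol buffer, room temperature, 30 min), washed, crosslinked with 0.1% formaldehyde, proximity-ligated using BsaI/T4 ligase for 1 h at 37 °C, PCR-amplified and read on an Illumina NextSeq500. Each hexamer's frequency of reads for a factor, divided by the matching frequency for the tag-only sample, gives the binding signal.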

In another assay the target is ETV5 (Homo sapiens, UniProt P41161 1-510). Conditions: protein: recombinant; tags: N-terminal GST; dsDNA, one strand shown. The essentials: as §1
The target of a further assay is HSF1 (Homo sapiens, UniProt Q00613 1-529). Conditions: protein: recombinant; tags: N-terminal GST; chain copies: 3; dsDNA, one strand shown. The essentials:
as §1

A further assay addresses T2, SPIC (Homo sapiens, UniProt Q8N5J4 1-248).
T2 sequence: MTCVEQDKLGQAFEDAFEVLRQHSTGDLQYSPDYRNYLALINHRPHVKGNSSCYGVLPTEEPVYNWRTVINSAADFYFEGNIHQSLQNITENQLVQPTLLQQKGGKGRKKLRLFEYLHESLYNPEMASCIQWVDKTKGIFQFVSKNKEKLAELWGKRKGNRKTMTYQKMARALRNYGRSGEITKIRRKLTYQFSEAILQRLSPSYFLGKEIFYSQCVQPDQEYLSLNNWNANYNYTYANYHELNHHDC
Conditions: protein: recombinant; tags: N-terminal GST; dsDNA, one strand shown. Put shortly: as §1

For the next assay, the target named is ELF4 (Homo sapiens, UniProt Q99607 1-663). Conditions: protein: recombinant; tags: N-terminal GST; dsDNA, one strand shown. The essentials: as §1
The target of the next assay is T3, ELK4 (Homo sapiens, UniProt P28324-2 1-405).
T3 sequence: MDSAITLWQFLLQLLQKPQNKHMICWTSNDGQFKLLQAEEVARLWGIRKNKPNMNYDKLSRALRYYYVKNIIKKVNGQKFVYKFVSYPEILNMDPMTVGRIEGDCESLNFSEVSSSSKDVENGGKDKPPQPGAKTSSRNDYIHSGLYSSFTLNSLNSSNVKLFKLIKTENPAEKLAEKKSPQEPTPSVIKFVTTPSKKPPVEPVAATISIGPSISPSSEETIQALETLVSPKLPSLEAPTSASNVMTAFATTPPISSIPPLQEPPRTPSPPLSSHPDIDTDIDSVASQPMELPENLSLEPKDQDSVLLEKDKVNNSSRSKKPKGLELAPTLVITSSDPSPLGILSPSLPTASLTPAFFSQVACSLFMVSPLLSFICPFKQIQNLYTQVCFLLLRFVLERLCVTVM
Conditions: protein: recombinant; tags: N-terminal GST; dsDNA, one strand shown. Put shortly: as §1

In another assay the target is T4, ETV2 (Homo sapiens, UniProt O00321 1-342).
T4 sequence: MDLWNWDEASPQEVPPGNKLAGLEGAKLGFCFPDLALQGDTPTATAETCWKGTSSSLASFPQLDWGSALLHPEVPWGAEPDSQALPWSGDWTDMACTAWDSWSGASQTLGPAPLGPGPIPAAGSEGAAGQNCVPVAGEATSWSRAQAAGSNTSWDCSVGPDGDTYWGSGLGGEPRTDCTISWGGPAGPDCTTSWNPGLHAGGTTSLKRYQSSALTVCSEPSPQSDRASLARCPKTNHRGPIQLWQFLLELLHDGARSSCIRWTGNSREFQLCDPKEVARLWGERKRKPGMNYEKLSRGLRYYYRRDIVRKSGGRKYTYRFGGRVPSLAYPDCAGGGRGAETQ
Conditions: protein: recombinant; tags: N-terminal GST; dsDNA, one strand shown. Put shortly:
as §1

A further assay deals with T5, ELF3 (Homo sapiens, UniProt P78545 1-371).
T5 sequence: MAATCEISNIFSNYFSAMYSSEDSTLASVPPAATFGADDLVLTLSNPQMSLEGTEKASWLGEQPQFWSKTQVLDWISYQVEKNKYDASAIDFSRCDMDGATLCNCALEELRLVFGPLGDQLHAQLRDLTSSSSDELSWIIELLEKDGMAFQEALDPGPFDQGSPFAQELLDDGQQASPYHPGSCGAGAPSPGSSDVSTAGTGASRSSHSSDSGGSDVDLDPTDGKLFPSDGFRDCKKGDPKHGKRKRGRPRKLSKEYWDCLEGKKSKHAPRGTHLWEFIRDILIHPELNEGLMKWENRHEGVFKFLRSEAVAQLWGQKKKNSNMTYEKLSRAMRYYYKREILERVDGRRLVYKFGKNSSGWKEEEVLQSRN
Conditions: protein: recombinant; tags: N-terminal GST; dsDNA, one strand shown. The essentials:
as §1

Another assay deals with CRX (Homo sapiens, UniProt O43186 1-299). Conditions: protein: recombinant; tags: N-terminal GST; dsDNA, one strand shown. The essentials: as §1
Another assay addresses ETV1 (Homo sapiens, UniProt P50549 1-477). Conditions: protein: recombinant; tags: N-terminal GST; dsDNA, one strand shown. Put shortly: as §1

ELF4, sequence (Q99607 whole entry): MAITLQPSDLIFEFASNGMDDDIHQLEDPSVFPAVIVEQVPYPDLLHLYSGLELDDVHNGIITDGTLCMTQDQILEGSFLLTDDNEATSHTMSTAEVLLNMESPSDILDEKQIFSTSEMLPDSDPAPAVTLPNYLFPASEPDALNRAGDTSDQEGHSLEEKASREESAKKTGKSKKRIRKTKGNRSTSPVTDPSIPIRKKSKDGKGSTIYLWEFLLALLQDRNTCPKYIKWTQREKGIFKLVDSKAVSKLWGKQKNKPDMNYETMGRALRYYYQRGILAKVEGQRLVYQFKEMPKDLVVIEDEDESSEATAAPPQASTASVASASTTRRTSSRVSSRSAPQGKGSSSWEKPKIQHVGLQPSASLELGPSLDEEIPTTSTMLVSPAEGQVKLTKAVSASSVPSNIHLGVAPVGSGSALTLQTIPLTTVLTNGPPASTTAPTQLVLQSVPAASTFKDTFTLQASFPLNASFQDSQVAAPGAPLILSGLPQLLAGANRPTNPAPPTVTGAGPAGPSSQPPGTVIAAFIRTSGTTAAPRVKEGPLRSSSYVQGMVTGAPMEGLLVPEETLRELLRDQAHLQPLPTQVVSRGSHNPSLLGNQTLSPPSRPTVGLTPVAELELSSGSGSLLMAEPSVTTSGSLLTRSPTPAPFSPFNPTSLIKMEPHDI
HSF1, sequence (Q00613 whole entry): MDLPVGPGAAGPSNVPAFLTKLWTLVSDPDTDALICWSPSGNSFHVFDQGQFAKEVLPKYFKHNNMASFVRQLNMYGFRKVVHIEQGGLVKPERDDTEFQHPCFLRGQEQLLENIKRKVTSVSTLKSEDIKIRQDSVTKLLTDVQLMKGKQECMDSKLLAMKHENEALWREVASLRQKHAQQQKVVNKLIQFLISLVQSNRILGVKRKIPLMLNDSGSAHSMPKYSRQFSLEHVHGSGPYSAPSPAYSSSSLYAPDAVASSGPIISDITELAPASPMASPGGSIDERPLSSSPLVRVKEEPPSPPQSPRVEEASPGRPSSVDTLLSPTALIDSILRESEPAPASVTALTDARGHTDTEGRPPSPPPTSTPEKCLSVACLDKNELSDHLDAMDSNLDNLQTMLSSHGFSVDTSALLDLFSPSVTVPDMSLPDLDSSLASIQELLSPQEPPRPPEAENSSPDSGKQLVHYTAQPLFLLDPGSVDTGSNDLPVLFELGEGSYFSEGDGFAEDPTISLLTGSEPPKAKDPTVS
ETV5, sequence (P41161 whole entry): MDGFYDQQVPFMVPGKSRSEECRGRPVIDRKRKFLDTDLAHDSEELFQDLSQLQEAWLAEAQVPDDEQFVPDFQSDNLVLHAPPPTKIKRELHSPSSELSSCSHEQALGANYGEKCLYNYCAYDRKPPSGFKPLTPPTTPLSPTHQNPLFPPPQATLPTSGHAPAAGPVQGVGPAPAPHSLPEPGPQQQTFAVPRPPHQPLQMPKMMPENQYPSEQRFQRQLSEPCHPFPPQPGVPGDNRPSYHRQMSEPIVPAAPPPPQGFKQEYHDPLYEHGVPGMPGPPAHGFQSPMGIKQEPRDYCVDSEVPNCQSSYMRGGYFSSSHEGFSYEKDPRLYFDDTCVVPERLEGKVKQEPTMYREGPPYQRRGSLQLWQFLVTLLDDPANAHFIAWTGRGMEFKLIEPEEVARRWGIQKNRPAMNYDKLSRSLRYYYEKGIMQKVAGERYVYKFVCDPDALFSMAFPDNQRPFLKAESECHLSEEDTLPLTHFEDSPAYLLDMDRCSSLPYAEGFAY
CRX, sequence (O43186 whole entry): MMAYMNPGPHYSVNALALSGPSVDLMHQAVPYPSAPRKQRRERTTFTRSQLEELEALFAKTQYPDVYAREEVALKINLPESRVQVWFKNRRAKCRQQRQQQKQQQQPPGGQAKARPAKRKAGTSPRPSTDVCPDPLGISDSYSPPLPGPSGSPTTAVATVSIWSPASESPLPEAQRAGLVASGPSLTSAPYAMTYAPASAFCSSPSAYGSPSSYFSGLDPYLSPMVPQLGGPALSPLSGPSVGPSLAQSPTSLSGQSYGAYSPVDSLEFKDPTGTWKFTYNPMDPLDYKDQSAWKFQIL
ETV1, sequence (P50549 whole entry): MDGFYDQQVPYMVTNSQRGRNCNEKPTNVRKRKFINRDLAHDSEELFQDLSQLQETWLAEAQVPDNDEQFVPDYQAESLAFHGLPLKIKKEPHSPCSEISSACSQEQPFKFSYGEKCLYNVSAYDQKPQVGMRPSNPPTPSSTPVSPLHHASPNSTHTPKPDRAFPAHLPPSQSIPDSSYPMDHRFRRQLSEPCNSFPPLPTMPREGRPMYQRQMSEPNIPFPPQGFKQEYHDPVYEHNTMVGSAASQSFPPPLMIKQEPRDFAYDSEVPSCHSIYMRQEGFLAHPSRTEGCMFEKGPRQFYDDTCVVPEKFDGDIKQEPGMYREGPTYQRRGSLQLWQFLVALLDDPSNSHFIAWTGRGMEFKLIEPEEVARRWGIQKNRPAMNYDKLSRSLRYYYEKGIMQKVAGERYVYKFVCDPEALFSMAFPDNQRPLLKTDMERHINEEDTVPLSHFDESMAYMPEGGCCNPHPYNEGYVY

In the case of TCCAAA, the binding signal in the assay with FEV is 1.18 fold enrichment (6-mer frequency, TF over GST control); in the assay with ETV5, 1.12 fold enrichment (6-mer frequency, TF over GST control); with HSF1, 1.3 fold enrichment (6-mer frequency, TF over GST control); with SPIC, 1.11 fold enrichment (6-mer frequency, TF over GST control); with ELF4, 1.25 fold enrichment (6-mer frequency, TF over GST control); in the assay with ELK4, 1.17 fold enrichment (6-mer frequency, TF over GST control). Also, the binding signal with ETV2 was 1.01 fold enrichment (6-mer frequency, TF over GST control); with ELF3 it was 1.16 fold enrichment (6-mer frequency, TF over GST control); with CRX it was 1.26 fold enrichment (6-mer frequency, TF over GST control); in the assay with ETV1 it was 1.1 fold enrichment (6-mer frequency, TF over GST control).
Take TAACTT: the binding signal with FEV is 1.51 fold enrichment (6-mer frequency, TF over GST control); in the assay with ETV5, 1.45 fold enrichment (6-mer frequency, TF over GST control); in the assay with HSF1, 1.28 fold enrichment (6-mer frequency, TF over GST control); with SPIC, 1.56 fold enrichment (6-mer frequency, TF over GST control); with ELF4, 1.33 fold enrichment (6-mer frequency, TF over GST control); with ELK4, 1.32 fold enrichment (6-mer frequency, TF over GST control). In addition, the binding signal with ETV2 is 1.59 fold enrichment (6-mer frequency, TF over GST control); with ELF3 it was 1.35 fold enrichment (6-mer frequency, TF over GST control); in the assay with CRX it was 1.56 fold enrichment (6-mer frequency, TF over GST control); with ETV1 it was 1.33 fold enrichment (6-mer frequency, TF over GST control).
Regarding CCGCAC, the binding signal is 1.42 fold enrichment (6-mer frequency, TF over GST control) with FEV; 1.4 fold enrichment (6-mer frequency, TF over GST control) with ETV5; 1.13 fold enrichment (6-mer frequency, TF over GST control) with HSF1; 1.27 fold enrichment (6-mer frequency, TF over GST control) in the assay with SPIC; 1.5 fold enrichment (6-mer frequency, TF over GST control) with ELF4; 1.3 fold enrichment (6-mer frequency, TF over GST control) with ELK4. The binding signal in the assay with ETV2 is 1.39 fold enrichment (6-mer frequency, TF over GST control); in the assay with ELF3, 1.39 fold enrichment (6-mer frequency, TF over GST control); in the assay with CRX it was 1.02 fold enrichment (6-mer frequency, TF over GST control); in the assay with ETV1, 1.47 fold enrichment (6-mer frequency, TF over GST control).
As for ATCCCG, the binding signal with FEV is 1.35 fold enrichment (6-mer frequency, TF over GST control); with ETV5 it was 1.43 fold enrichment (6-mer frequency, TF over GST control); with HSF1 it was 1.58 fold enrichment (6-mer frequency, TF over GST control); with SPIC, 1.39 fold enrichment (6-mer frequency, TF over GST control); with ELF4, 1.4 fold enrichment (6-mer frequency, TF over GST control); with ELK4, 1.37 fold enrichment (6-mer frequency, TF over GST control). Moreover, the binding signal is 1.28 fold enrichment (6-mer frequency, TF over GST control) in the assay with ETV2; 1.37 fold enrichment (6-mer frequency, TF over GST control) in the assay with ELF3; 1.67 fold enrichment (6-mer frequency, TF over GST control) with CRX; 1.44 fold enrichment (6-mer frequency, TF over GST control) in the assay with ETV1.
For the sequence TTATTC, the binding signal in the assay with FEV was 1.39 fold enrichment (6-mer frequency, TF over GST control); in the assay with ETV5 it was 1.33 fold enrichment (6-mer frequency, TF over GST control); with HSF1, 2.13 fold enrichment (6-mer frequency, TF over GST control); in the assay with SPIC, 1.45 fold enrichment (6-mer frequency, TF over GST control); with ELF4 it was 1.41 fold enrichment (6-mer frequency, TF over GST control); with ELK4 it was 1.31 fold enrichment (6-mer frequency, TF over GST control). In addition, the binding signal in the assay with ETV2 was 1.54 fold enrichment (6-mer frequency, TF over GST control); with ELF3 it was 1.24 fold enrichment (6-mer frequency, TF over GST control); with CRX, 2.37 fold enrichment (6-mer frequency, TF over GST control); with ETV1, 1.36 fold enrichment (6-mer frequency, TF over GST control).
For the sequence CCTATT, the binding signal with FEV is 1.39 fold enrichment (6-mer frequency, TF over GST control); in the assay with ETV5, 1.51 fold enrichment (6-mer frequency, TF over GST control); in the assay with HSF1, 1.43 fold enrichment (6-mer frequency, TF over GST control); in the assay with SPIC, 1.46 fold enrichment (6-mer frequency, TF over GST control); with ELF4 it was 1.44 fold enrichment (6-mer frequency, TF over GST control); with ELK4 it was 1.37 fold enrichment (6-mer frequency, TF over GST control). Also, the binding signal in the assay with ETV2 was 1.46 fold enrichment (6-mer frequency, TF over GST control); with ELF3 it was 1.54 fold enrichment (6-mer frequency, TF over GST control); in the assay with CRX it was 1.67 fold enrichment (6-mer frequency, TF over GST control); in the assay with ETV1, 1.55 fold enrichment (6-mer frequency, TF over GST control).
CTTGTG: the binding signal with FEV was 1.39 fold enrichment (6-mer frequency, TF over GST control); with ETV5, 1.51 fold enrichment (6-mer frequency, TF over GST control); with HSF1, 1.25 fold enrichment (6-mer frequency, TF over GST control); with SPIC, 1.45 fold enrichment (6-mer frequency, TF over GST control); with ELF4 it was 1.59 fold enrichment (6-mer frequency, TF over GST control); in the assay with ELK4, 1.26 fold enrichment (6-mer frequency, TF over GST control). The binding signal with ETV2 was 1.44 fold enrichment (6-mer frequency, TF over GST control); with ELF3 it was 1.5 fold enrichment (6-mer frequency, TF over GST control); with CRX, 1.25 fold enrichment (6-mer frequency, TF over GST control); with ETV1 it was 1.44 fold enrichment (6-mer frequency, TF over GST control).
Regarding ATTGCC, the binding signal in the assay with FEV is 1.25 fold enrichment (6-mer frequency, TF over GST control); in the assay with ETV5 it was 1.28 fold enrichment (6-mer frequency, TF over GST control); in the assay with HSF1, 1.09 fold enrichment (6-mer frequency, TF over GST control); in the assay with SPIC, 1.29 fold enrichment (6-mer frequency, TF over GST control); in the assay with ELF4, 1.3 fold enrichment (6-mer frequency, TF over GST control); with ELK4, 1.14 fold enrichment (6-mer frequency, TF over GST control). Moreover, the binding signal is 1.12 fold enrichment (6-mer frequency, TF over GST control) with ETV2; 1.24 fold enrichment (6-mer frequency, TF over GST control) with ELF3; 1.09 fold enrichment (6-mer frequency, TF over GST control) with CRX; 1.2 fold enrichment (6-mer frequency, TF over GST control) with ETV1.
